From PubChem BioAssay
BAZ2B block – blocks human BAZ2B; Q9UIF8; AlphaScreen BAZ2B-H3K14Ac peptide displacement; Potency, µM (top dose mostly 114 µM), inactives show at the top dose activity change, negative = inhibition, actives largely listed as inhibitors; 4.4% of 360,000 active; AID 504333; note: potency is the fitted concentration of half-maximal effect; % is set by controls: 0 for no effect and ±100 for the full control effect; nearly all actives have a fitted effect of over 60% in size
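BAZ2B (50 nM) with biotin-H3(5-23)K14Ac peptide (50 nM) in PBS pH 7.4, 0.01% Tween-20, preformed 30 min, then compound 30 min at room temperature; top concentration 110uM. AlphaScreen streptavidin donor/nickel chelate acceptor beads (10 ug/mL final), 20 min dark, signal read.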
PLK1 PBD inh – blocks phosphopeptide binding to human PLK1 polo-box domain | P53350 | Plk1 PBD binding of FITC phosphopeptide, fluorescence polarization | Potency, µM, without a hit: max response, negative = inhibition, most hits filed as inhibitors | 2.8% of 360,000 active | AID 720504; note: potency is the fitted concentration of half-maximal effect; series mostly up to about 57 µM; % is set by controls: 0 for no effect and ±100 for the full control effect; nearly all actives have a fitted effect of over 65% in size
G9a inh – inhibitors of human histone lysine methyltransferase G9a; Q96KQ7; G9a H3K9 monomethylation, AlphaScreen, 2 h; Potency, µM (highest dose often 102 µM), for the others: top-dose activity, negative = inhibition, actives largely listed as inhibitors; 8.8% of 350,000 active; AID 504332; note: potency is the fitted concentration of half-maximal effect; % is set by controls: 0 for no effect and ±100 for the full control effect; nearly all actives have a fitted effect of over 75% in size
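AlphaScreen detection with an anti-monomethyl H3K9 antibody quantified product after a 2 h room-temperature reaction containing 500 nM biotinylated H3K9 peptide, 20 µM SAM and 20 nM enzyme, which had been preincubated 15 min with compound.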
PI5P4K alpha inh – blocks human PI5P4K alpha kinase activity. P48426. PI5P4Kalpha enzyme, ADP-Glo luminescence, 60 min; stronger effect = lower value. max response, %. 1.2% of 330,000 active. AID 652105; active = max response of -50% or lower; inconclusive = between -30% and -50%; inactive = -30% or higher; note: value at the top dose of about 77 µM; % is set by controls: 0 for no effect and ±100 for the full control effect
Target sequence (P48426 whole entry, looked up): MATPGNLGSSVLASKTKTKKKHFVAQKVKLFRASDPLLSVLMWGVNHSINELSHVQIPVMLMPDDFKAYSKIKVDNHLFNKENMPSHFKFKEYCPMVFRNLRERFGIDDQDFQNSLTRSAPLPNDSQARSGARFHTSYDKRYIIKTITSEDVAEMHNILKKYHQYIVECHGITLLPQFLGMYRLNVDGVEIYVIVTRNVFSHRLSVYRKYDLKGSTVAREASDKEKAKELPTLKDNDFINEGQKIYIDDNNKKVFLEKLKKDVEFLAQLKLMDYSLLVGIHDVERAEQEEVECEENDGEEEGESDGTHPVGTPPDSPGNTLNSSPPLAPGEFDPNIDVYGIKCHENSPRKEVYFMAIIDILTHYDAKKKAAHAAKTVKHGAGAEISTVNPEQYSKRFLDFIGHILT
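Reactions run in 0.038 M HEPES pH 7.4, 0.28 mM EGTA, 0.1% CHAPS and 5% DMSO, with PI5P4Kalpha, substrate, compound and 5 microM ATP final, one hour at room temperature. Readout is ADP-Glo luminescence.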
HP1b chromo inh – inhibitors of HP1-beta chromodomain binding to methylated histone tails. 0.56% of 390,000 active. AID 540317. P83916. AlphaScreen HP1-beta / biotin-H3K9me3 peptide binding. Potency, µM (top dose mostly 114 µM), inactives show at the top dose activity change, negative = inhibition, hits mostly inhibitors; note: potency is the fitted concentration of half-maximal effect; nearly all actives have a fitted effect of over 70% in size
Target sequence (P83916 whole entry, looked up): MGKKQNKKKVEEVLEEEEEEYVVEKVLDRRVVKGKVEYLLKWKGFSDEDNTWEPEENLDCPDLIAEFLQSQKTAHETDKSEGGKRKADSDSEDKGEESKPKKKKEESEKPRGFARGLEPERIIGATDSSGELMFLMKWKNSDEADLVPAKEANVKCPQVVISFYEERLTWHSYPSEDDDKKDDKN
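Compound inhibition of the preformed complex between 50 nM HP1-beta and 50 nM biotinylated H3K9me3 peptide was read by AlphaScreen. Buffer was PBS pH 7.4 with 0.01% Tween-20. Incubations ran 30 min at room temperature, with 10 ug/mL donor/acceptor beads.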
JMJD2A Tudor inh – JMJD2A Tudor domain (human) inhibition | AlphaScreen JMJD2A-Tudor / H3K4me3 peptide binding | Potency, µM (doses to about 114 µM), inactives show at the top dose activity change, negative = inhibition, hits mostly inhibitors | O75164 | 4.4% of 390,000 active; note: potency is the fitted concentration of half-maximal effect; % is set by controls: 0 for no effect and ±100 for the full control effect; nearly all actives have a fitted effect of over 50% in size
* hit, by the source's call; [ ] = another dose, or the depositor's remark. This is a sample that favours compounds with a hit; in the whole collection about 12% have one here. Unless noted, calls come from the whole dose curve; as a rule, active = well fitted curve in the direction sought with a large enough effect; inconclusive = small, poorly fitted or top-dose-only effect, or another doubt; inactive = no such curve, though single readings can be large; an effect the other way counts as inactive or inconclusive.

`COc1ccc(-c2nc(SCC(=O)NCc3nc4ccccc4n3C)n3[nH]c(=O)cc3n2)cc1` gave BAZ2B block -27.4%, G9a inh 39.0%[59 µM], HP1b chromo inh 33.2% and JMJD2A Tudor inh -1.6%.
O=C(c1cccc(Cl)c1)N1CCN(Cc2c[nH]c3ccccc23)CC1 was read as BAZ2B block 4.3%, PLK1 PBD inh -5.1%, G9a inh 7.2%, PI5P4K alpha inh -3.9, HP1b chromo inh 0.2% and JMJD2A Tudor inh 3.55µM*.
Screening COc1ccccc1C1C2=C(CC(C)(C)CC2=O)Nc2nnnn21 (stereo not drawn) returned BAZ2B block -27.6%, PLK1 PBD inh 2.8%, G9a inh 28.2µM*, PI5P4K alpha inh -2.8, HP1b chromo inh 8.8% and JMJD2A Tudor inh -14.2%.
For O=C(Cc1ccccc1Cl)NC1(O)C(=O)c2ccccc2C1=O the results were BAZ2B block -0.1%, PLK1 PBD inh -22.6%, G9a inh 56.2µM*, PI5P4K alpha inh 1.9, HP1b chromo inh 49.0% and JMJD2A Tudor inh -2.4%.
`COc1ccc(N(C(C)C(=O)N/N=C/c2ccc(OC)c(OC)c2)S(C)(=O)=O)cc1` (stereo not drawn) gave BAZ2B block 7.6%, PLK1 PBD inh 29.9µM*, G9a inh -36.3%, PI5P4K alpha inh -7.6, HP1b chromo inh -17.7% and JMJD2A Tudor inh -18.2%.
For COc1cc(/C=C2/C(=N)N3N=C(CC(=O)N4CCOCC4)SC3=NC2=O)ccc1OC(C)c1ccccc1 (stereo not drawn) the results were BAZ2B block -21.0%, PLK1 PBD inh inconclusive, G9a inh -12.0%, PI5P4K alpha inh -9.5, HP1b chromo inh 9.6% and JMJD2A Tudor inh -28.8%.
Nc1c(-c2ccccc2)c(CN2CCOCC2)nn1-c1cccc([N+](=O)[O-])c1 was read as BAZ2B block -18.3%, PLK1 PBD inh 4.6%, G9a inh 5.3%, PI5P4K alpha inh -0.2, HP1b chromo inh 34.8% and JMJD2A Tudor inh -8.2%.
CCCC(=O)N1CCCC1(C)C(=O)Nc1ccc2c(c1)CCN2C(C)=O (stereo not drawn) was read as PLK1 PBD inh -12.1% and PI5P4K alpha inh 5.5.
`CCOC(=O)CSc1nc2ccc(NC(=O)COc3ccc(F)cc3)cc2s1` gave BAZ2B block 0.5%, G9a inh 20.1%[59 µM], HP1b chromo inh 100.2% and JMJD2A Tudor inh -6.6%.
For COc1cc(OC)cc(C(=O)NCc2n[nH]c(=S)n2-c2ccccc2OC)c1 the results were BAZ2B block 4.1%, PLK1 PBD inh -11.4%, G9a inh 1µM*, HP1b chromo inh 22.5% and JMJD2A Tudor inh 10µM*.
O=C(CCN1CCCC1Cc1ccccc1)c1ccc2c(c1)OCCO2 (stereo not drawn) was read as BAZ2B block inconclusive, PLK1 PBD inh 21.2µM*, G9a inh 2.82µM*, PI5P4K alpha inh -0.5, HP1b chromo inh inconclusive and JMJD2A Tudor inh 89.1µM*.
Screening COc1ccc(C(=O)OCC(=O)NCCc2ccc(F)cc2)cc1S(=O)(=O)N1CCOCC1 returned PLK1 PBD inh 2.1%, PI5P4K alpha inh -5.7, HP1b chromo inh 44.6% and JMJD2A Tudor inh 1.5%.
`Cc1ccccc1CCNC(=O)c1ccc2c(c1)c(C)c(C)n2Cc1ccccc1` gave BAZ2B block -28.1%, G9a inh -32.1%[59 µM], HP1b chromo inh 35.9% and JMJD2A Tudor inh -29.2%.
Cc1ccnc(NS(=O)(=O)c2ccc(NC(=O)c3cccc(Cl)c3)cc2)n1 was read as PLK1 PBD inh 2.6% and PI5P4K alpha inh -12.4.
`NC(=O)NOCc1ccc(Cl)cc1Cl` gave BAZ2B block 1.6%, PLK1 PBD inh 26.7µM*, G9a inh 3.5%, PI5P4K alpha inh -13.0, HP1b chromo inh -9.8% and JMJD2A Tudor inh -3.0%[11.4 µM].
O=C(c1cccs1)N(Cc1ccco1)c1ccc(O)cc1 was read as HP1b chromo inh 2.9%[57 µM] and JMJD2A Tudor inh 1.5%[57.1 µM].
CNc1nc(-c2ccccn2)nnc1-c1ccccc1 was read as BAZ2B block 0.891µM*, PLK1 PBD inh -9.0%, G9a inh 1.9%[12.7 µM], PI5P4K alpha inh -1.0, HP1b chromo inh 29.6% and JMJD2A Tudor inh 5.62µM*.
For CCN(C(=O)CSc1nnnn1-c1ccccc1)c1c(N)n(Cc2ccccc2)c(=O)[nH]c1=O the results were BAZ2B block -5.9%, PLK1 PBD inh -8.2%, G9a inh 12.6µM*, PI5P4K alpha inh -2.0, HP1b chromo inh 36.4% and JMJD2A Tudor inh -13.4%.
For CN1CCN(C2=C(NS(=O)(=O)c3ccccc3)C(=O)c3ccccc3C2=O)CC1 the results were BAZ2B block inconclusive, PLK1 PBD inh -27.8%, G9a inh 28.2µM*, PI5P4K alpha inh 3.6, HP1b chromo inh 0.8% and JMJD2A Tudor inh -15.9%.
For CN(CC(=O)N1CC=C(c2ccccc2)CC1)S(=O)(=O)c1ccc2c(c1)c(=O)n(C)c(=O)n2C the results were BAZ2B block 11.3%, PLK1 PBD inh -23.4%, G9a inh 44.7µM*, PI5P4K alpha inh -0.1, HP1b chromo inh 43.2% and JMJD2A Tudor inh -16.6%.
`O=C(Nc1cccc(Cl)c1N1CCCC1)c1cccc(-c2cc3ccccc3oc2=O)c1` gave BAZ2B block 10.1%, PLK1 PBD inh -9.4%, G9a inh 35.5µM*, HP1b chromo inh 43.8% and JMJD2A Tudor inh 0.0%.
CC(=O)Nc1ccn(C2OC(C(COC(C)=O)NC(=O)C(Cc3ccccc3)NC(=O)OC(C)(C)C)C(OC(C)=O)C2OC(C)=O)c(=O)n1 (stereo not drawn) was read as HP1b chromo inh 20.3% and JMJD2A Tudor inh -19.3%.
For O=C1c2cccnc2C(O)N1Cc1ccco1 (stereo not drawn) the results were BAZ2B block 10.2%, PLK1 PBD inh -15.7%, G9a inh 5.8%[59 µM], PI5P4K alpha inh 12.4, HP1b chromo inh 11.8% and JMJD2A Tudor inh -13.9%.
For Cc1cc(C)cc(Nc2nc3ccccc3n3cnnc23)c1 the results were BAZ2B block 1.2%, G9a inh 7.9%[59 µM], HP1b chromo inh 29.1% and JMJD2A Tudor inh 0.7%.
For COc1ccc(-c2cc(C3CCN(c4ccc(C(C)=O)cc4[N+](=O)[O-])CC3)[nH]n2)cc1 the results were BAZ2B block inconclusive, PLK1 PBD inh -6.0%, G9a inh 24.3%[0.0925 µM], HP1b chromo inh -14.9% and JMJD2A Tudor inh inconclusive.
`Fc1ccc(Nc2c3c(nc4nncn24)CCC3)cc1` gave BAZ2B block 0.0%, G9a inh inconclusive, HP1b chromo inh 26.1% and JMJD2A Tudor inh -10.1%.
`CCOC(=O)c1c(CC(C)C)csc1NC(=O)COC(=O)c1cnc(C)cn1` gave PLK1 PBD inh -8.4% and PI5P4K alpha inh -5.9.
For Cc1ccc(Sc2cc(NCCCO)c([N+](=O)[O-])c3nonc23)cc1 the results were BAZ2B block -25.1%, PLK1 PBD inh 23.8µM*, G9a inh 50.1µM*, PI5P4K alpha inh -12.4, HP1b chromo inh -5.4% and JMJD2A Tudor inh -11.8%[11.4 µM].
